High-throughput results (PubChem)
Most compounds without a hit are left out; they make up all but 8.1% or so of the library.
KB-V1 MDR tox – kills drug-selected multidrug resistant KB-V1 cells | KB-V1 MDR cells viability, CellTiter-Glo, 72 h | 400,000 tested, 3.4% active | AID 1347076 | Potency, µM (top dose mostly 46.1 µM), usual class: cytotoxic; further: on the % scale 0 is the no-effect control and ±100 the full control effect; nearly all actives have a fitted effect of over 60% in size
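Luminescent ATP read-out (CellTiter-Glo, 10 min) measures survival of drug-selected KB-V1 MDR cells after 72 h, 37 degrees C compound exposure. Medium: phenol-red-free DMEM, 10% FBS. Values from fitted concentration-response curves.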
MCF10A rerep – inducers of DNA re-replication in MCF 10A breast cells. MCF 10A DNA re-replication, Hoechst nuclear intensity, 48 h. Potency, µM (highest dose often 46.1 µM), for the others: at the highest dose activity, positive = re-replication, most hits filed as activators. 350,000 tested, 2.9% active. AID 624296; further: % of control where 0% means no effect; nearly all actives have a fitted effect of over 50% in size
SW480 rerep – inducers of DNA re-replication in SW480 colon cancer cells | Potency, µM (doses to about 46.1 µM), without a hit: at the top dose re-replication activation, hits mostly activators | SW480 DNA re-replication, Hoechst DNA content imaging, 48 h | 340,000 tested, 1.8% active | AID 624297; further: % of control where 0% means no effect; nearly all actives have a fitted effect of over 55% in size
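Compounds, transferred as 23 nL by pin tool, were incubated with cells for 48 hr; DNA content per nucleus was then quantified by Hoechst staining and fluorescence plate imaging.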
ELG1 repair inh – blocks ELG1-dependent DNA repair in HEK293T cells | HEK293T ELG1-luciferase reporter, luminescence, 16 h; DNA damage induced by 5-fluorouridine | 330,000 tested, 2.3% active | Potency, µM (titrated, usually from 46.1 µM), inactives show top-dose activity change, negative = inhibition, actives largely listed as inhibitors; further: on the % scale 0 is the no-effect control and ±100 the full control effect; nearly all actives have a fitted effect of over 55% in size
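HEK293T cells expressing luciferase-tagged ELG1 (2,000/well) received 5-Fluorouridine plus compound or DMSO for 16 hr at 37 °C. Luciferase was read by ONE-Glo luminescence after 30 min at room temperature.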
KB-3-1 tox – kills parental KB-3-1 adenocarcinoma cells; KB-3-1 viability, CellTiter-Glo ATP luminescence, 72 h; Potency, µM (highest dose often 46.1 µM), actives largely listed as cytotoxic; 400,000 tested, 1.4% active; further: on the % scale 0 is the no-effect control and ±100 the full control effect; nearly all actives have a fitted effect of over 60% in size
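72 h, 37 °C compound treatment of KB-3-1 parental cells; CellTiter-Glo added, 10 min, luminescence read. Data corrected against DMSO-only plates and normalized before curve fitting.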
* = called active by the depositor; i = inactive; ? = inconclusive; . = not tested or not shown; [ ] = another dose, or the depositor's remark. The call rests on the fitted dose curve; in most records, active means well fitted curve in the direction sought with a large enough effect; inconclusive means small, poorly fitted or top-dose-only effect, or another doubt; inactive means no such curve, though single readings can be large; an effect the other way counts as inactive or inconclusive. Potency means the concentration at half of the fitted maximal effect.

SMILES	KB-V1 MDR tox	MCF10A rerep	SW480 rerep	ELG1 repair inh	KB-3-1 tox
COc1ccc(-c2noc(CNC(=O)c3ccc4c(c3)OCO4)n2)cc1	?	10%	10%	-3%	?
O=C1c2cccc(OCC(=O)N3N=C(c4cccs4)CC3c3ccc(F)cc3)c2CCN1Cc1cccnc1 (stereo not drawn)	21µM*	?	.	18µM*	i
CC(=O)c1cccc(NC(=O)C2Cc3c(-c4cccc(C(C)=O)c4)ccnc3O2)c1 (stereo not drawn)	21µM*	.	.	.	i
C[C@H](CO)N1C[C@H](C)[C@@H](CN(C)S(=O)(=O)c2cn(C)cn2)Oc2ccc(NC(=O)NC3CCCCC3)cc2C1=O	i	-2%	-35%	20%	i
COc1cccc(NC(=O)CSc2nnc(Cc3cccs3)n2-c2ccc(C)cc2)c1	8.2µM*	8%	2%	?	i
NC(=O)N/N=C/c1sc(N2CCCCC2)nc1-c1cccs1	?	23µM*	21µM*	.	i
Cc1ccccc1OCCNC(=O)CNC(=O)c1ccccc1O	16µM*	12%	-7%	13%	i
CC(=O)C(C)n1c(CN(C)Cc2ccccc2)nc2c1c(=O)n(C)c(=O)n2C (stereo not drawn)	i	-12%	3%[1.84 µM]	2%	i
O=C(Cn1cnc2c(nnn2Cc2ccc(F)cc2)c1=O)Nc1cccc(F)c1	i	-11%	-3%	?	i
CCOc1ccc(NS(=O)(=O)c2ccc3nc(-c4ccccc4)[nH]c3c2)cc1	i	.	.	.	i
CN1C/C(=C/c2cccnc2)C(=O)/C(=C/c2cccnc2)C1	15µM*	15µM*	?	?	?
CCn1c(COc2ccccc2)nnc1SCC(=O)CC(=O)Nc1ccccc1OC	i	29%	-1%	4%	i
COc1ccccc1N1CCN(/N=C/c2cc(OC)c(OC)c(OC)c2)CC1	15µM*	-74%	-81%	-1%	i
COc1cc(CO)c(Br)cc1OCC(=O)Nc1ccccc1C	i	23%	-8%	2%	i
COc1cc(OCc2ccccc2)c(OC)c(OCc2ccccc2)c1	i	16µM*	?	.	i
O=C(COC(=O)c1ccco1)Nc1ccc(Br)cc1	i	5%	1%	1%	i
COc1ccc(-c2cc(C(=O)NNC(=S)NC(=O)c3c(-c4ccccc4)noc3C)[nH]n2)cc1	?	10%	?	?	?
O=C(Cc1cccs1)NCCS(=O)(=O)N1CCN(c2ccccc2F)CC1	?	16µM*	23µM*	-14%	12µM*
COCCNC(=O)CCCCCN1C(=O)CCC1=O	i	-3%	-2%	10%	i
N#CCCN1CCN(Cc2ccccc2)CCC1=O	i	0%	-13%[9.22 µM]	-2%	i
O=C(N1CCN(c2ccc(F)cc2)CC1)C12CC3CC(CC(C3)C1)C2	i	4%	-4%	?	i
CCn1c(SCC(=O)N2CCN(c3ccc(Cl)cc3)CC2)nc2ccccc2c1=O	2.6µM*	24%	-3%	0%	i
Cc1ccc2ncc(C(=O)c3ccc(C)c(C)c3)c(S(=O)(=O)c3ccccc3)c2c1	i	.	.	.	?
CCCCn1c(=O)c(CCC(=O)O)nc2ccccc21	i	9%	-1%	?	i
Cc1ccc(N2C(=O)CC(n3ccnc3)C2=O)cc1C (stereo not drawn)	i	-14%	-6%	5%	i
O=C(CN1C(=O)NC2(CCc3ccccc32)C1=O)NCc1ccc(F)cc1 (stereo not drawn)	i	3%	7%	22%	i
CCOC(=O)c1ccc(N2CCN(c3cc(C)ccc3C)CC2)c(N)c1	i	18µM*	?	0%	i
COc1ccc(C2C(C#N)=C(N)Oc3c2sc2nc(C)cc(C)c32)cc1 (stereo not drawn)	21µM*	16µM*	?	8%	?
COc1cc(C(=O)Oc2cccc(/C=N/NC(=O)c3cc(C)[nH]n3)c2)cc(OC)c1OC	i	3%	1%	-18%	i
